Here are results for nine compounds from PubChem BioAssay.

A short description of assay [1]: compound effects on lung adenocarcinoma cell viability – A549, calcein-AM fluorescence, 48 h, basal, profiling panel (AID 1162). Also: test concentration not given here. Conditions: higher = more signal.
Assay [2] is described as follows: compound effects on differentiated 3T3-L1 adipocyte viability – cell-based, 3T3-L1 adipocytes, calcein-AM fluorescence, 48 h, basal, profiling panel (AID 1163). Also: test concentration not given here. To be noted: 3T3-L1 adipocytes viability, higher = more signal.
The nature of assay [3]: compound effects on hepatocellular carcinoma cell viability – HepG2, calcein-AM fluorescence, 48 h, basal, profiling panel (AID 1164). Also: test concentration not given here. Conditions: higher = more signal.
Assay [4] in a line: compound effects on multiple myeloma cell viability – MM1S, calcein-AM fluorescence, 48 h, basal, profiling panel (AID 1165). Also: test concentration not given here. Conditions: higher = more signal.
Assay [5] in a line: calcein-AM signal in unstimulated myeloma cells – cell-based, calcein-AM fluorescence, 48 h, PK04 Diversity Set, profiling panel (AID 1166).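 Also: cells grown under basal conditions without added stimulus; test concentration not given here.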 Conditions: RPMI8226 myeloma viability, higher = more signal.
A short description of assay [6]: JC-1 mitochondrial signal, unstimulated HepG2 cells – cell-based, JC-1 fluorescence, 24 h, 100 nL compound, profiling panel (AID 1167). Also: test concentration not given here. Conditions: HepG2 mitochondrial potential, higher = more signal.
The nature of assay [7]: JC-1 mitochondrial signal, unstimulated adipocytes – cell-based, JC-1 fluorescence, 3T3-L1 adipocytes, 24 h, 100 nL compound, profiling panel (AID 1168). Also: test concentration not given here. Conditions: JC-1 mitochondrial fluorescence, higher = more signal, called active from +8 up or from −8 down.
The nature of assay [8]: JC-1 mitochondrial signal, unstimulated myeloma cells – cell-based, JC-1 fluorescence, RPMI8226, 24 h, 100 nL compound, profiling panel (AID 1169). Also: test concentration not given here. To be noted: JC-1 mitochondrial potential fluorescence, higher = more signal.
A short description of assay [9]: JC-1 mitochondrial signal, unstimulated MM1S myeloma – cell-based, JC-1 fluorescence, 24 h, 100 nL compound, profiling panel (AID 1170). Also: test concentration not given here. Conditions: MM1S mitochondrial potential, higher = more signal.
Assay [10] is described as follows: resazurin metabolic signal in A549 cells – cell-based, resazurin fluorescence, 24 h, PK04 Diversity Set, profiling panel (AID 1171). Also: test concentration not given here. Conditions: A549 viability, higher = more signal, called active from +8 up or from −8 down. In general terms: Resazurin is reduced to fluorescent resorufin, in cell work by metabolically active cells.
Assay [11] can be described thus: resazurin metabolic signal in HepG2 cells – cell-based, resazurin fluorescence, 24 h, PK04 Diversity Set, profiling panel (AID 1172). Also: test concentration not given here. To be noted: HepG2 viability, higher = more signal.
Assay [12] can be described thus: budding yeast growth changes without added modifier – OD600, strain BY4716, 24 h, basal condition, primary screen (AID 1173). To be noted: S. cerevisiae BY4716 growth, OD600, 24 h; higher = more signal, called active from +8 up or from −8 down.
Assay [13] can be described thus: viability profiling in MM1S myeloma cells – cell-based, resazurin fluorescence, basal, 24 h, PK04 Diversity Set, profiling panel (AID 1174). Also: test concentration not given here. Conditions: higher = more signal, called active from +8 up or from −8 down.
Assay [14] has as its target Dihydroorotate dehydrogenase (quinone), mitochondrial (Plasmodium falciparum (isolate 3D7)) (UniProt Q08210). Kind of assay: inhibition of P. falciparum DHODH – biochemical, C-terminal His tag, absorbance 600 nm, primary screen (AID 1175).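 Also: recombinant parasite enzyme with a five histidine tag at its C terminus; test concentration not given here.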 To be noted: PfDHODH enzyme, DCIP absorbance 600 nm; higher = more signal, called active from +8 up or from −8 down.
The nature of assay [15]: inhibition of PAO1 biofilm formation – strain PAO1, LB-PBS medium, absorbance 600 nm, primary screen (AID 1176). Also: test concentration not given here. Conditions: P. aeruginosa PAO1 growth/biofilm, A600, 12 h; higher = more signal.
The nature of assay [16]: growth modulation of vineyard yeast isolate – strain RM11-1a, OD600, basal, 24 h, primary screen (AID 1177).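 Also: cultures grown under basal conditions with no added stressor; test concentration not given here.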 To be noted: S. cerevisiae RM11-1a growth, OD600, 24 h; higher = more signal, called active from +8 up or from −8 down.
Assay [17] is described as follows: growth of efflux-deficient E. coli DRC39 – strain DRC39, OD650, 24 h, E. coli filamentation inducers, primary screen (AID 1178).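 Also: growth measured as culture turbidity by optical density at 650 nm; test concentration not given here.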 Conditions: E. coli DRC39 acrAB, higher = more signal, called active from +8 up or from −8 down.
Assay [18] can be described thus: growth of efflux-deficient E. coli DRC39 – strain DRC39, OD650, 48 h, E. coli filamentation inducers, primary screen (AID 1179).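 Also: screen aims at cell division blockers that make cells filament.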 Conditions: E. coli DRC39 delta-acrAB growth, higher = more signal, called active from +8 up or from −8 down.
A short description of assay [19]: viability profiling in RPMI8226 myeloma cells – cell-based, resazurin fluorescence, basal, 24 h, PK04 Diversity Set, profiling panel (AID 1180).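 Also: RPMI8826 multiple myeloma cell line at 5000 cells per well; test concentration not given here.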 Conditions: higher = more signal.
Assay [20] concerns the target E3 ubiquitin-protein ligase XIAP (Homo sapiens) (UniProt P98170). Kind of assay: small molecules binding XIAP protein – biophysical, small-molecule microarray, fluorescence 635 nm, primary screen (AID 1181).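 Also: score merges 667 nm emission and signal to noise over triplicate slides.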 To be noted: higher = more signal.

Calls of active or inactive are those of the source. Unless noted, no rule for the calls is given here.

Dihydroorotate dehydrogenase (quinone), mitochondrial (Plasmodium falciparum (isolate 3D7)), sequence (Q08210 whole entry, looked up): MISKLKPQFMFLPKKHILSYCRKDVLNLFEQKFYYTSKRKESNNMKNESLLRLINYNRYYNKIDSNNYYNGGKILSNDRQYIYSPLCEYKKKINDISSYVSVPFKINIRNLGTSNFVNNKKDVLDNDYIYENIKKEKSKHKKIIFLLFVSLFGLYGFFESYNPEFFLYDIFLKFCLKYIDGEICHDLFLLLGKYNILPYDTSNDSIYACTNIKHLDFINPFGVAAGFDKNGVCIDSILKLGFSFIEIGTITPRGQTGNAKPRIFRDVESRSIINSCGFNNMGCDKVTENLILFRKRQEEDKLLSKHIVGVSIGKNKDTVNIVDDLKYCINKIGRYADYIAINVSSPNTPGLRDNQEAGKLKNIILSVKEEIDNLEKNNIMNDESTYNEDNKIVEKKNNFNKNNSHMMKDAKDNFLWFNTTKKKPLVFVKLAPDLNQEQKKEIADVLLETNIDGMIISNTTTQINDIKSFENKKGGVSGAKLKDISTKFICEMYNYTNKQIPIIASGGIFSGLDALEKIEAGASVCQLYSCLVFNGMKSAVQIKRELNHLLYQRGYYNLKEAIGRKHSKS
E3 ubiquitin-protein ligase XIAP (Homo sapiens), sequence (P98170 whole entry, looked up): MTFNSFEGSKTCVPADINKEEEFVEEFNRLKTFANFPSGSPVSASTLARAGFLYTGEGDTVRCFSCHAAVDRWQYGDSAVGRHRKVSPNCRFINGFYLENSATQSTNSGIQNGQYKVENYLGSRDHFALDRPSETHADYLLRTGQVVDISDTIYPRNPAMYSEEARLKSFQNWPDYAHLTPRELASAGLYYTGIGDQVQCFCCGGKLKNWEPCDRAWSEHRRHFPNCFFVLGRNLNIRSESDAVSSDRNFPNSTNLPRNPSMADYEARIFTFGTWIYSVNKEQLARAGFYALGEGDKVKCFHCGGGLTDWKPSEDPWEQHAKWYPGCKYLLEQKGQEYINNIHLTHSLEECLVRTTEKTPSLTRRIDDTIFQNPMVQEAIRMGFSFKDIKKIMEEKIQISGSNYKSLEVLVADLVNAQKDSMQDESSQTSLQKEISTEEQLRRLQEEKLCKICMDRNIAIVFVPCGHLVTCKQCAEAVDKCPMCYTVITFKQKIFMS

In the case of `C=C(C)C(=O)OC[C@H]1CN2[C@@H](CC[C@@H](C)[C@@H]2c2ccc(Br)cc2)C(=O)O1`, the z-score in assay [1] is 0.824; in assay [2], 0.278; in assay [3] it was 1.33; in assay [4], 0.244; in assay [5], -1.34; in [6], 0.393. Also, the z-score in [7] is -0.142 (inactive); in [8] it was -0.521; in assay [9] it was -0.197; in assay [10], 0.634 (inactive); in assay [11] it was 0.497; in assay [12], -1.84 (inactive). The z-score is -0.255 (inactive) in assay [13]; -0.136 (inactive) in assay [15]; 0.912 (inactive) in [16]; 0.644 (inactive) in assay [17]; -1.77 (inactive) in assay [18]; -0.314 in [19]. In addition, the composite z-score in assay [14] is 0.672 (inactive); in [20] it was 0.256.
`C[C@@H]1CC[C@H]2C(=O)N3[C@@H](CC[C@@H](C)[C@@H]3c3ccc(Br)cc3)C(=O)N2[C@H]1c1ccc(Br)cc1`: the z-score was -0.569 in assay [1]; -0.42 in assay [2]; -0.0355 in assay [3]; -2.69 in [4]; -2.57 in [5]; 1.65 in assay [6]. Moreover, the z-score in assay [7] is -0.76 (inactive); in assay [8] it was -0.22; in assay [9] it was 1.41; in [10] it was 0.632 (inactive); in assay [11] it was -0.346; in assay [12] it was 0.0314 (inactive). The z-score in [13] is 0.208 (inactive); in [15] it was -0.27 (inactive); in assay [16], 0.973 (inactive); in assay [17] it was -0.124 (inactive); in assay [18], -1.38 (inactive); in [19], 0.102. Also, the composite z-score was 0.553 (inactive) in [14] and -0.0056 in [20].
On to `CON(C)C(=O)c1nnc2c(n1)[nH]c1ccccc12`, for which the z-score in assay [1] was -0.681; in assay [2], 0.764; in [3], 0.429; in [4], -0.342; in [5], -0.0375; in assay [6], -0.88. The z-score was 0.471 (inactive) in assay [7]; -0.886 in assay [8]; 0.0753 in assay [9]; 0.447 (inactive) in assay [10]; -0.244 in [11]; 0.304 (inactive) in assay [12]. The z-score in assay [13] was 0.322 (inactive); in assay [15], 0.131 (inactive); in assay [16], -0.915 (inactive); in assay [17] it was 0.593 (inactive); in assay [18], 0.572 (inactive); in [19], 0.492. For the same compound, the composite z-score in assay [14] is -0.306 (inactive); in assay [20], 0.273.
As to `CC(C)CON=C1C[C@@H](O)[C@@H](O)[C@@H]2[C@@H]3C(=O)N(Cc4ccccc4)C(=O)[C@@H]3CC[C@H]12`, the z-score in [1] was -0.216; in assay [2], 0.785; in assay [3] it was -0.155; in [4], 0.825; in assay [5] it was -0.48; in assay [6], 0.974. The z-score was -1.26 (inactive) in assay [7]; -0.0623 in assay [8]; -0.628 in assay [9]; 0.312 (inactive) in assay [10]; 0.0344 in assay [11]; -1.11 (inactive) in assay [12]. Moreover, the z-score is 1.15 (inactive) in [13]; 0.92 (inactive) in assay [15]; -1.17 (inactive) in [16]; 0.68 (inactive) in assay [17]; -1.08 (inactive) in assay [18]; 0.851 in [19]. Moreover, the composite z-score in assay [14] was -0.451 (inactive); in [20] it was -0.0436.
Regarding `Cc1ccc(C(C)C)n1C(=O)OC(C)(C)C`, the z-score was 1.88 in assay [1]; 0.0856 in assay [2]; 0.577 in assay [3]; 0.547 in assay [4]; 0.228 in assay [5]; -0.503 in assay [6]. Moreover, the z-score in assay [7] was 0.499 (inactive); in assay [8], 0.68; in [9], 0.196; in assay [10] it was -1.47 (inactive); in assay [11], -0.728; in assay [12], -0.947 (inactive). Besides, the z-score in assay [13] was -1.46 (inactive); in [15], 1.01 (inactive); in [16], -1.18 (inactive); in assay [17], 0.32 (inactive); in [18], -0.113 (inactive); in assay [19], -1.65. In addition, the composite z-score is -1.24 (inactive) in assay [14] and -0.0509 in [20].
For the compound `O=C1[C@H]2[C@H]3[C@H](O)[C@H](O)CC(=NO[C@@H]4O[C@H](CO)[C@@H](O)[C@H](O)[C@H]4O)[C@@H]3CC[C@H]2C(=O)N1C[C@@H]1CCCO1`, the z-score was -0.863 in [1]; -0.0334 in assay [2]; -0.618 in assay [3]; -0.0584 in [4]; -2.03 in assay [5]; -0.42 in assay [6]. In addition, the z-score in assay [7] was -0.0322 (inactive); in [8], 0.0485; in assay [9], -1.16; in assay [10], 0.226 (inactive); in assay [11] it was -0.0979; in assay [12] it was -2.29 (inactive). Moreover, the z-score in assay [13] was -0.589 (inactive); in assay [15], -0.589 (inactive); in [16], -0.633 (inactive); in assay [17] it was 0.564 (inactive); in assay [18], 0.172 (inactive); in [19] it was 0.062. The composite z-score in assay [14] is -2.39 (inactive); in assay [20], -0.152.
Turning to `CO[C@@H]1COC(=O)CC=C[C@H](C)[C@H](OC)COC(=O)[C@@H]2CCCN2C(=O)CC=C[C@H]1C`, the z-score was -0.125 in assay [1]; 0.846 in assay [2]; -0.138 in assay [3]; 0.0805 in assay [4]; -0.822 in assay [5]; 1.07 in assay [6]. Moreover, the z-score in assay [7] was 0.332 (inactive); in assay [8], 0.114; in [9], 1.03; in [10] it was -0.541 (inactive); in assay [11], -0.144; in assay [12], -1.17 (inactive). The z-score in [13] is 0.918 (inactive); in assay [15] it was -1.33 (inactive); in [16] it was -0.203 (inactive); in [17], 0.422 (inactive); in assay [18] it was -0.0617 (inactive); in assay [19] it was 0.306. For the same compound, the results for the composite z-score in assay [14] and in assay [20] were -0.222 (inactive) and -0.02, respectively.
With `C[C@@H](c1ccccc1)N1C(=O)[C@H]2[C@H]3[C@H](O)[C@H](O)CC(=NOC[C@@H](O)COCc4ccco4)[C@H]3CC[C@H]2C1=O`, the z-score in assay [1] was -0.428; in assay [2], 0.565; in [3], -0.187; in assay [4] it was 0.352; in assay [5] it was -1.83; in assay [6], -0.137. The z-score in assay [7] was -0.387 (inactive); in [8], -0.84; in assay [9], -0.0829; in assay [10], -0.268 (inactive); in assay [11], -0.259; in assay [12], -0.123 (inactive). Moreover, the z-score was 0.899 (inactive) in assay [13]; 0.118 (inactive) in assay [15]; -0.286 (inactive) in [16]; -0.501 (inactive) in assay [17]; -0.267 (inactive) in [18]; 0.0536 in assay [19]. In addition, the composite z-score in [14] is -0.222 (inactive); in assay [20], -0.102.
In the case of `C[C@@H]1CC[C@H]2C(=O)OC(Cc3ccccc3)CN2[C@H]1c1ccc(Br)cc1` (stereo not given in full), the z-score was 1.47 in assay [1]; -1.25 in assay [2]; 0.556 in assay [3]; 0.637 in assay [4]; -0.66 in assay [5]; 1.34 in assay [6]. Also, the z-score in assay [7] was -1.43 (inactive); in assay [8], 0.558; in assay [9] it was -0.332; in assay [10], 0.472 (inactive); in assay [11] it was 0.352; in [12], -3.48 (inactive). Moreover, the z-score in assay [13] was 0.417 (inactive); in assay [15] it was -0.658 (inactive); in assay [16], 0.2 (inactive); in [17], 1.06 (inactive); in [18], 0.485 (inactive); in assay [19], -0.726. Besides, the composite z-score was 0.637 (inactive) in [14] and 0.0299 in assay [20].
